In the supplement of paper PMC10849652:
The full data set covers some 7,900 targets. This sample favours those with a hit. About 0.6% of all pairs of compound and target were hits. Unmarked numbers belong to inactive results.

What follows are targets tested with CS(=O)(=O)N1CCN(Cc2cc3nc(-c4cccc5[nH]ncc45)nc(N4CCOCC4)c3s2)CC1 [pictilisib] (assay: log2 fold change, soluble protein after heating vs DMSO (PISA); higher = thermal stabilisation; K562 cells, 10 uM, 30 min; active = over 0.2 and 3.5 SD of the protein, either way, in both replicates (recomputed)).
Method in brief: (§1)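 Thermal stability values are relative to control samples and come from duplicates. They are expressed as log2 fold changes. For measurement, K562 cells (2×10^6 cells/mL) received 10 μM compound for 30 min, and aliquots were heated for 3 min over 48°C-58°C, pooled, and extracted at 4°C in PBS with 0.5% NP-40. Soluble protein, the supernatant after 21,000xg for 90 min, was quantified by TMTpro 16plex LC-MS/MS with equalised channel sums.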

Sequence of UniProt Q12824 (Q12824 whole entry, looked up): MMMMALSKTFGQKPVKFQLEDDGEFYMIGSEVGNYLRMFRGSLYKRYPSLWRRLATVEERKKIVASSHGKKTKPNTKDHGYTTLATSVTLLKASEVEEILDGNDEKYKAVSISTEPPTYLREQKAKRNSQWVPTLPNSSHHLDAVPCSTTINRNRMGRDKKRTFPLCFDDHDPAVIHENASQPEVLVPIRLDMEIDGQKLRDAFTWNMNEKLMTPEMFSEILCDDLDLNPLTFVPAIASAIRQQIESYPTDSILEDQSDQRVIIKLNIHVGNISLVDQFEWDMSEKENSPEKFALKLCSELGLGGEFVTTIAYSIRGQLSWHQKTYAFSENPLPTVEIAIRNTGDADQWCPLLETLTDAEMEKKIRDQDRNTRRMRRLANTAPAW
Sequence of UniProt Q6ZRS2 (Q6ZRS2 whole entry, looked up): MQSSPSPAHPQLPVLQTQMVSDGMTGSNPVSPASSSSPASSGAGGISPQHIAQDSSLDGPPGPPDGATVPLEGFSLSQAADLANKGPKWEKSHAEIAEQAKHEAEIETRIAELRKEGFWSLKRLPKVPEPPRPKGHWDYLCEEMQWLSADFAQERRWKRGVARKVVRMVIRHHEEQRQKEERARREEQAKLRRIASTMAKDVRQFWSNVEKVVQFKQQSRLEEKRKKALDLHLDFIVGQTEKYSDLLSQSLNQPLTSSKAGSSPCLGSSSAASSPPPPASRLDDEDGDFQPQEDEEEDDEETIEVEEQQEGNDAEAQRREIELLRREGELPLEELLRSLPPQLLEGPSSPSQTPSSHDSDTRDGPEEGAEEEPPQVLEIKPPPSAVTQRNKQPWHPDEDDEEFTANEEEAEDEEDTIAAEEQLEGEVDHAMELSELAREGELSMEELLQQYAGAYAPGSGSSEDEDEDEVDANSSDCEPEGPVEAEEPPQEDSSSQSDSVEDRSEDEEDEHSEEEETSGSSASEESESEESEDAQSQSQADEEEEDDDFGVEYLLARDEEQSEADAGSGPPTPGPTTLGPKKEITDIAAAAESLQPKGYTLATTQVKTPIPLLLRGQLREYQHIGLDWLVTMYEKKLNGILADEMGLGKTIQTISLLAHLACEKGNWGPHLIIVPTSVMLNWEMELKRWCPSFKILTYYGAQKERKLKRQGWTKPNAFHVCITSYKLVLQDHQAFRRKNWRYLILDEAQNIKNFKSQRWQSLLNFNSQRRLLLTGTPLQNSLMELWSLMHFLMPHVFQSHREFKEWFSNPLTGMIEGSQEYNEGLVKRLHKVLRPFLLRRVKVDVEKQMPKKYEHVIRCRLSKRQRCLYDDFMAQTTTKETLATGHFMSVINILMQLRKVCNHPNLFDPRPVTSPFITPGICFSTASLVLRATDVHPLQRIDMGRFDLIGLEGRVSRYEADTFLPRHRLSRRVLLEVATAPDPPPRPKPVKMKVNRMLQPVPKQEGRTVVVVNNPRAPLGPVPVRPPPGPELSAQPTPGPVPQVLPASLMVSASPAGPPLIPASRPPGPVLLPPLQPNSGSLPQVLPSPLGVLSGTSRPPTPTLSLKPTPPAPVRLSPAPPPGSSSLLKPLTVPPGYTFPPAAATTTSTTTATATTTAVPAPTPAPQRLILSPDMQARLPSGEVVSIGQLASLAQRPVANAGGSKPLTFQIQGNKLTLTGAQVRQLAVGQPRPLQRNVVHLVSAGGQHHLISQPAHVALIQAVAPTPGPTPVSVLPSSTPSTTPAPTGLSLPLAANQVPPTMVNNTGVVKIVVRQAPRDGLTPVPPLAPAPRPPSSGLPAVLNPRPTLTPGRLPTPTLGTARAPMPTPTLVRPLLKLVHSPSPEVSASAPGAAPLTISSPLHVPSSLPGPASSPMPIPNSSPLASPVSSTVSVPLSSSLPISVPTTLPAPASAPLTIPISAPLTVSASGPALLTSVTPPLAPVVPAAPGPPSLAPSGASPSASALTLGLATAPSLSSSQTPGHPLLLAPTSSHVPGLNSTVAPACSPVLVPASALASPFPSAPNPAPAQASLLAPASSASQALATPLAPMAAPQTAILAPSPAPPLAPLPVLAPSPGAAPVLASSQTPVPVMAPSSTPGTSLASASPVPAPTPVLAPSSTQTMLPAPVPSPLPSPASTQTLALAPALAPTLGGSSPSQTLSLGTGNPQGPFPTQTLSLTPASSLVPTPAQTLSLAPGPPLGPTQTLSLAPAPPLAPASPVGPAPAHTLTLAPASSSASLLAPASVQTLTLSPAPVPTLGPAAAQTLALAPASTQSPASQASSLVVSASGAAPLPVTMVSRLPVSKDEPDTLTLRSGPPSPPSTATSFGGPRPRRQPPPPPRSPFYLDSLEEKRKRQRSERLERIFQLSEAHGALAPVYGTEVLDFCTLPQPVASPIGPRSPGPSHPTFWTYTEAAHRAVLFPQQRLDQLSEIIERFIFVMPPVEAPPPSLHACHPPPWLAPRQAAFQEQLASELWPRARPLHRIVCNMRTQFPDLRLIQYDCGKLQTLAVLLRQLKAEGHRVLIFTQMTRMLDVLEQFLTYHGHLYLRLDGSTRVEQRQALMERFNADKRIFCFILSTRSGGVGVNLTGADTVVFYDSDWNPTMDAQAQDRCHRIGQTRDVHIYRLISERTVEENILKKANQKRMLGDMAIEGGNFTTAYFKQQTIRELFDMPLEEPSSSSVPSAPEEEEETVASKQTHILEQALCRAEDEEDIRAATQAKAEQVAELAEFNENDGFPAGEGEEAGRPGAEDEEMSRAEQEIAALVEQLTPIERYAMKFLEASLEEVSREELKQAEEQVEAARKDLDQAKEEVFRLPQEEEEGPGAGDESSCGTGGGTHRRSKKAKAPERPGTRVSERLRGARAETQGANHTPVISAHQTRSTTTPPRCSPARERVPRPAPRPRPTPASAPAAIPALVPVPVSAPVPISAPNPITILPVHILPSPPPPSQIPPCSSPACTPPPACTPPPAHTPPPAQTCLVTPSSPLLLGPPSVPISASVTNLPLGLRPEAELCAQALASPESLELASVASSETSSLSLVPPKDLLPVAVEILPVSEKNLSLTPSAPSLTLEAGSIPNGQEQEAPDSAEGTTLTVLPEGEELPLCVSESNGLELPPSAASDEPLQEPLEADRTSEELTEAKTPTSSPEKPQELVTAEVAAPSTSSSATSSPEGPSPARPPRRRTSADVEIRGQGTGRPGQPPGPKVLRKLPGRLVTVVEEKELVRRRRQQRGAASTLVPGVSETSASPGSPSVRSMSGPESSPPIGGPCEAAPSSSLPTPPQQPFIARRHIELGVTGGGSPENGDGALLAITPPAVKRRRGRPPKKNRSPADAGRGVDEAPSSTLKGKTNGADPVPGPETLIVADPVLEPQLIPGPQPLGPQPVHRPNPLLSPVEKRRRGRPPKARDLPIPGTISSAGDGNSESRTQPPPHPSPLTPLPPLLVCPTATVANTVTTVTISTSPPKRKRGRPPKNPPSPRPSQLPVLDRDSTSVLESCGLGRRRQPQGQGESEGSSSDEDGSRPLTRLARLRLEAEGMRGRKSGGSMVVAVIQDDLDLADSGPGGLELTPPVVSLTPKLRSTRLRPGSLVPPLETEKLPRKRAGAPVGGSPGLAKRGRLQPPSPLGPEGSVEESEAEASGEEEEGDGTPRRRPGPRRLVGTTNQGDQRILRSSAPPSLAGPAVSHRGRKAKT
Sequence of UniProt P78383 (P78383 whole entry, looked up): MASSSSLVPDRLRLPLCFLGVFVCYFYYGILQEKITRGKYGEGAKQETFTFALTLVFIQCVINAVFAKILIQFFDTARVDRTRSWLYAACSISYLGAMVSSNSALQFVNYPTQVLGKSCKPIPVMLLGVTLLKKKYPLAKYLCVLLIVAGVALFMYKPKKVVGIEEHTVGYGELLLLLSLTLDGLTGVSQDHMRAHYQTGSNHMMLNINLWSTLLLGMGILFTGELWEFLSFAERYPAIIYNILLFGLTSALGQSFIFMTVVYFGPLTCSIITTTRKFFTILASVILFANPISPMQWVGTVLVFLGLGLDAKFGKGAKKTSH
Sequence of UniProt Q8N5G0 (Q8N5G0 whole entry, looked up): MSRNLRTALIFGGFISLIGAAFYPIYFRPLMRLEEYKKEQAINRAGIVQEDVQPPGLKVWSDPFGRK
Sequence of UniProt Q969X1 (Q969X1 whole entry, looked up): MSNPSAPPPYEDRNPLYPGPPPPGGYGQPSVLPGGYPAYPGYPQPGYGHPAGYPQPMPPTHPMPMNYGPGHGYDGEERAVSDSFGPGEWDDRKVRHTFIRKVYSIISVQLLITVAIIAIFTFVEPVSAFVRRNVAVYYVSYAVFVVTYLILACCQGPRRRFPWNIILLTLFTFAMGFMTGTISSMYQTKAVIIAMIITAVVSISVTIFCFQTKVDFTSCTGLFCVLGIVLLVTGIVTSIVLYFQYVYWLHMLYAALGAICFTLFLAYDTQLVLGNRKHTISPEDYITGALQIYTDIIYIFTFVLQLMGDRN
Sequence of UniProt O60749 (O60749 whole entry, looked up): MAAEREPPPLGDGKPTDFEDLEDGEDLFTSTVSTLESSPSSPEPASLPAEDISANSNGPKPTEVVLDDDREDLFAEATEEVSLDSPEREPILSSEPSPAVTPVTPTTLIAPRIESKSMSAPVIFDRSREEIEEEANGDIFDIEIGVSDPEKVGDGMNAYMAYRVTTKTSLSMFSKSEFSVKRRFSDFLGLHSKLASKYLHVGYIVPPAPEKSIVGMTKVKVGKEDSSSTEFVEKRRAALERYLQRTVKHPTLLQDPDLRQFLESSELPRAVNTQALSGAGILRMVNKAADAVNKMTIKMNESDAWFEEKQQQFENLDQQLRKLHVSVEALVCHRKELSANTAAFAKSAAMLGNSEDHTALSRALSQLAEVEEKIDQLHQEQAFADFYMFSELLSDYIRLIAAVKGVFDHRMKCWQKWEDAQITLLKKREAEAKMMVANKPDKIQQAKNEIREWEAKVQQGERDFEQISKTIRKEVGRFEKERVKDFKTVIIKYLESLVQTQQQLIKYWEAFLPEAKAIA
Sequence of UniProt Q9Y5J6 (Q9Y5J6 whole entry, looked up): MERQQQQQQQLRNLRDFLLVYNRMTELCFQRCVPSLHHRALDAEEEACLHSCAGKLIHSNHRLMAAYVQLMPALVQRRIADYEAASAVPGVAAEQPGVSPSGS

| Target | log2 fold change |
| --- | --- |
| SMPD4 isoform 2 (UniProt Q9NXE4) | -0.108 |
| SPIRE1 (UniProt Q08AE8) | 0.188 |
| TCOF1 isoform 3 (UniProt Q13428) | 0.188 |
| SLC8B1 (UniProt Q6J4K2) | 0.016 |
| SSB (UniProt E7ERC4) | -0.086 |
| TAOK2 (UniProt Q9UL54) | 0.003 |
| SRCAP (UniProt Q6ZRS2) | 0.015 |
| TENT5C (UniProt Q5VWP2) | 0.168 |
| TBC1D2 (UniProt Q9BYX2) | -0.097 |
| SLC46A1 (UniProt Q96NT5) | 0.061 |
| SMARCB1 (UniProt Q12824) | 0.424 |
| TIMM10B (UniProt Q9Y5J6) | -0.126 |
| TEX30 (UniProt Q5JUR7) | 0.057 |
| SLC39A1 (UniProt Q9NY26) | -0.053 |
| SMIM20 isoform 2 (UniProt Q8N5G0) | -0.044 |
| TMBIM1 (UniProt Q969X1) | 0.138 |
| TACC2 (UniProt O95359) | 0.046 |
| TK1 (UniProt K7ERV3) | 0.102 |
| SSBP4 (UniProt Q9BWG4) | 0.117 |
| TAF6L (UniProt Q9Y6J9) | 0.166 |

What follows are targets tested with CS(=O)(=O)c1ccc(-c2cnc(N)c(C(=O)Nc3ccccc3)n2)cc1 in the same assay as above.
Method in brief: as §1

| Target | log2 fold change |
| --- | --- |
| SLC35B1 isoform 2 (UniProt P78383) | 0.049 |
| SNX2 isoform 2 (UniProt O60749) | 0.135 |
| TCOF1 isoform 3 (UniProt Q13428) | -0.103 |
| SNRK (UniProt Q9NRH2) | 0.008 |
| SRCAP (UniProt Q6ZRS2) | -0.015 |
| TENT5C (UniProt Q5VWP2) | 0.044 |
| SMARCB1 (UniProt Q12824) | 0.024 |
| TCOF1 isoform 6 (UniProt Q13428) | -0.07 |
| SLC35B4 (UniProt Q969S0) | 0.016 |
| TIMM10B (UniProt Q9Y5J6) | 0.107 |
| SLC35F6 (UniProt Q8N357) | -0.247 |
| TM7SF2 (UniProt O76062) | -0.044 |
| SMIM20 isoform 2 (UniProt Q8N5G0) | -0.014 |
| TMBIM1 (UniProt Q969X1) | -0.03 |
| SP2 (UniProt Q02086) | -0.14 |
| TACC2 (UniProt O95359) | -0.045 |
| TK1 (UniProt K7ERV3) | 0 |
| SSBP4 (UniProt Q9BWG4) | -0.054 |
| TAF6L (UniProt Q9Y6J9) | -0.035 |

The targets below were run with C[C@@H](Oc1cc(-c2cnn(C3CCNCC3)c2)cnc1N)c1c(Cl)ccc(F)c1Cl [crizotinib] in the same assay as above.
Method in brief: as §1

| Target | log2 fold change |
| --- | --- |
| SLC35B1 isoform 2 (UniProt P78383) | -0.053 |
| SNX2 isoform 2 (UniProt O60749) | -0.145 |
| SMPD4 isoform 2 (UniProt Q9NXE4) | -0.21 |
| SPIRE1 (UniProt Q08AE8) | -0.105 |
| SLC8B1 (UniProt Q6J4K2) | -0.793 (active) |
| SNRK (UniProt Q9NRH2) | -0.026 |
| TAOK2 (UniProt Q9UL54) | 0.157 |
| SPIN4 (UniProt Q56A73) | 0.108 |
| SRCAP (UniProt Q6ZRS2) | -0.276 |
| TENT5C (UniProt Q5VWP2) | 0.043 |
| THAP9 (UniProt Q9H5L6) | -0.004 |
| TBP (UniProt P20226) | 0.048 |
| SREBF1 isoform 4 (UniProt P36956) | 0.106 |
| SMARCB1 (UniProt Q12824) | -0.128 |
| TCOF1 isoform 6 (UniProt Q13428) | 0.032 |
| SLC35B4 (UniProt Q969S0) | 0.256 |
| TEX30 (UniProt Q5JUR7) | -0.206 |
| SP2 (UniProt Q02086) | 0.083 |
| STK17B (UniProt O94768) | -0.227 |
| SSBP4 (UniProt Q9BWG4) | -0.034 |

These targets were tested with C[C@@H]1COCCN1C2=NC(=NC(=C2)C3(CC3)S(=O)(=O)C)C4=C5C=CNC5=CC=C4 in the same assay as above.
Method in brief: as §1

| Target | log2 fold change |
| --- | --- |
| SLC35B1 isoform 2 (UniProt P78383) | -0.042 |
| SNX2 isoform 2 (UniProt O60749) | 0.071 |
| SPIRE1 (UniProt Q08AE8) | -0.324 |
| TCOF1 isoform 3 (UniProt Q13428) | 0.542 |
| TAOK2 (UniProt Q9UL54) | -0.108 |
| TBC1D2 (UniProt Q9BYX2) | 0.064 |
| TBP (UniProt P20226) | -0.021 |
| SREBF1 isoform 4 (UniProt P36956) | 0.084 |
| SYK (UniProt P43405) | -0.093 |
| SLC35B4 (UniProt Q969S0) | 0.048 |
| TIMM10B (UniProt Q9Y5J6) | 0.129 |
| SLC35F6 (UniProt Q8N357) | 0.021 |
| TEX30 (UniProt Q5JUR7) | 0.073 |
| SMIM20 isoform 2 (UniProt Q8N5G0) | 0.126 |
| TMBIM1 (UniProt Q969X1) | -0.043 |
| TK1 (UniProt K7ERV3) | 0.021 |
